Holding throughout (assay): qHTS profiling for inhibitors of Plasmodium falciparum proliferation (AID 504749); also: nearly all actives have a fitted effect of over 60% in size
Common to all, as to settings: P. falciparum in erythrocytes, SYBR Green DNA, 72 h; series mostly up to 28.7 µM

For one assay, the system named is CP266. In outline:
(§1)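 Each compound contacts P. falciparum-infected red blood cells for 72 h at 37 C; lysis buffer (Tris, EDTA, saponin, Triton X, SYBR Green I) is added and fluorescence measured next morning; values normalized to controls.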

Another assay concerns CP297. In outline:
as §1

The test system of the next assay is CP315. In outline: as §1
Another assay deals with DIV17. The essentials:
as §1

For another assay, the system named is Dd2. In outline: as §1
In a further assay the test system is FAB9. The essentials:
as §1

The next assay concerns GB4. In outline:
as §1

The test system of a further assay is DIV14. In outline:
as §1

A further assay has as its system DIV30. In outline:
as §1

Another assay relates to CP269. In outline: as §1
The next assay relates to CP286. The essentials:
as §1

A further assay has as its system CP291. The essentials: as §1
A further assay has as its system CP325. In outline: as §1
The test system of a further assay is CP329. In outline:
as §1

A further assay relates to ECU. In outline:
as §1

Another assay concerns CP268. In outline:
as §1

The test system of a further assay is CP305. In outline: as §1
Another assay relates to CP335. In outline: as §1
Another assay concerns DFO2036. In outline:
as §1

The next assay concerns CP265. The essentials: as §1

Results on 14 molecules are retold here after PubChem BioAssay (NCATS).

Results filed as inconclusive are left out. Activity calls are given as the source filed them. Calls follow the shape of the dose curve; as a rule, active = well fitted inhibition curve with a large enough effect; inconclusive = small, poorly fitted or top-dose-only effect; inactive = flat fitted curve, though single readings scatter.
Potency is read from the fitted curve at half-maximal effect.

With `OC(C#CCN1CCCC1)(c1ccccc1)c1ccccc1`, the Potency entry in the assay on CP266, in the assay on CP315 and in the assay with FAB9 was “inactive” each time. Further, the Potency in the assay with CP297 was 12 µM (active); in the assay with DIV17 it was 13.5 µM (active); with Dd2, 8.91 µM (active); in the assay with GB4, 6.75 µM (active).
In the case of `NC1CCN(c2nc3c(cc2F)c(=O)c(C(=O)O)cn3-c2ccc(F)cc2F)C1` (stereo unspecified), the Potency entry in the assay with CP315, with DIV14, in the assay with DIV17, in the assay with DIV30 and in the assay on FAB9 was “inactive” each time.
With `CCOCCn1c(N2CCCN(C)CC2)nc2ccccc21`, the Potency result in the assay with CP269, in the assay with CP286, in the assay on CP291, in the assay with CP315, in the assay with CP325 and in the assay with CP329 was “inactive” each time. Also, the Potency entry with ECU and with FAB9 was “inactive” each time. Further, the Potency in the assay on DIV14 and in the assay with DIV17 was 7.57 µM (active) each time.
Consider `O=C(Nc1cccc(C2=NCCN2)c1)Nc1cccc(C2=NCCN2)c1`, for which the Potency in the assay with CP268 was 15.1 µM (active); with CP269 it was 12 µM (active); in the assay with CP286, 2 µM (active); in the assay on CP291 it was 15.1 µM (active); in the assay on CP297, 13.5 µM (active); with CP305 it was 7.57 µM (active). Further, the Potency was 16.9 µM (active) with CP315; 13.5 µM (active) in the assay with CP329; 12 µM (active) in the assay on CP335; 1.78 µM (active) in the assay with DFO2036; 3.01 µM (active) in the assay on DIV14; 4.26 µM (active) in the assay on DIV17. Also, the Potency was 13.5 µM (active) with DIV30, 0.891 µM (active) in the assay on Dd2, 3.16 µM (active) in the assay on ECU and 3.79 µM (active) in the assay on GB4.
Consider `CC1CCc2c(N3CCC(O)CC3)c(F)cc3c(=O)c(C(=O)O)cn1c23` (stereo unspecified), for which the Potency entry in the assay with CP265, with CP297, with CP315, in the assay on CP325, with CP329 and in the assay on DIV17 was “inactive” each time. Further, the Potency result in the assay on DIV30, in the assay on Dd2, in the assay on ECU and with FAB9 was “inactive” in each case.
As for `CCN(CC)CCOc1ccccc1C(=O)CCc1ccccc1`, the Potency result with CP269, in the assay on CP315, with ECU and in the assay with FAB9 was “inactive” in each case. The Potency in the assay with DIV14 was 6.75 µM (active); in the assay on DIV17, 7.57 µM (active); in the assay on Dd2, 4.47 µM (active).
Take `CN1CCN(C2=Nc3ccccc3Sc3ccc(Cl)cc32)CC1`: the Potency result in the assay on CP266, in the assay on CP268, in the assay on CP305, in the assay on CP315, with CP325 and with CP329 was “inactive” each time. Further, the Potency entry in the assay with DFO2036, in the assay on ECU and in the assay with FAB9 was “inactive” throughout.
Take `CN1CCN(c2c(F)cc3c(=O)c(C(=O)O)cn4c3c2SCC4)CC1`: the Potency entry with CP266, with CP315, in the assay with CP329, in the assay on DIV14, with DIV17 and in the assay with DIV30 was “inactive” throughout. The Potency entry in the assay on FAB9 and with GB4 was “inactive” throughout. In addition, in the assay on Dd2, the Potency was 10 µM (active).
For the molecule `Cc1ncc(CO)c(C=O)c1O`, the Potency result in the assay with CP265, with CP286, in the assay with CP335, with DFO2036, in the assay on Dd2 and in the assay with ECU was “inactive” each time. For the same molecule, the Potency entry in the assay with FAB9 is “inactive”.
As for `COc1cc(O)c(C(=O)c2ccccc2)cc1S(=O)(=O)O`, the Potency result with CP266, in the assay on CP268, in the assay on CP286, in the assay with CP291, in the assay on CP297 and in the assay on CP315 was “inactive” in each case. Besides, the Potency result in the assay on CP325, in the assay with CP329, with DFO2036, with DIV30, with Dd2 and in the assay on FAB9 was “inactive” in each case.
Consider `CN1CCN(C2=Nc3cc(F)ccc3Cc3ccccc32)CC1`, for which the Potency result in the assay with CP268, with CP269, in the assay on CP286, with CP291, in the assay with CP305 and in the assay on CP315 was “inactive” throughout. Further, the Potency entry with CP325, in the assay with CP329, with DFO2036, in the assay on DIV30, with ECU and in the assay on FAB9 was “inactive” throughout. Moreover, in the assay on Dd2, the Potency was 14.1 µM (active).
Consider `CC(=O)O[C@H]1C[C@@H]2CC[C@@H]3[C@H](CC[C@@]4(C)[C@H]3C[C@H]([N+]3(C)CCCCC3)[C@@H]4OC(C)=O)[C@@]2(C)C[C@@H]1N1CCCCC1`, for which the Potency entry in the assay with CP268, with CP291, in the assay with CP315, in the assay on DFO2036, in the assay on DIV30 and with ECU was “inactive” throughout. Besides, the Potency entry in the assay on FAB9 is “inactive”.
In the case of `COc1ccc(C(=O)c2ccccc2O)c(O)c1`, the Potency entry with CP266, in the assay with CP268, in the assay with CP269, in the assay on CP286, in the assay on CP291 and with CP297 was “inactive” in each case. The Potency entry in the assay with CP305, in the assay on CP315, with CP325, in the assay on CP329, with CP335 and in the assay on DFO2036 was “inactive” in each case. Besides, the Potency entry with Dd2, in the assay on ECU and in the assay with FAB9 was “inactive” each time.
Consider `CCC(C(=O)OCCOCCN(CC)CC)c1ccccc1` (stereo unspecified), for which the Potency result in the assay with CP266, in the assay with CP268, in the assay on CP269, with CP286, with CP291 and in the assay with CP305 was “inactive” throughout. Also, the Potency entry in the assay with CP315, in the assay with CP325, with CP329, with DFO2036, in the assay with DIV30 and in the assay on ECU was “inactive” throughout. The Potency entry with FAB9 was “inactive”. The Potency in the assay on CP297 was 15.1 µM (active).
